Laboratory results published in PubChem BioAssay (Tox21).
Results filed as inconclusive are left out. The source made the active and inactive calls. Unless noted, calls come from the whole dose curve.

What was measured:
[1] = qHTS assay to identify small molecule antagonists of the vitamin D receptor (VDR) signaling pathway - cell viability counter screen (AID 743225; active = well fitted curve in the direction sought with a large enough effect in the repeat runs; an effect the other way counts as inactive or inconclusive; note: % is set by controls: 0 for no effect and ±100 for the full control effect; nearly all actives have a fitted effect of over 50% in size)
Method in brief: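 Read-out: CellTiter-Glo luminescence measured 30 min after reagent addition at room temperature. Cells were VDR-bla HEK 293T exposed 16 h at 37C, 5% CO2, to compound with 3 nM final calcitriol agonist.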

[2] = qHTS assay to identify small molecule agonists of the endoplasmic reticulum stress response signaling pathway - cell viability counter screen (AID 1159517); note: nearly all actives have a fitted effect of over 50% in size; note: potency is the fitted concentration of half-maximal effect;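 for activity change, negative = cytotoxicity: HeLa cells carrying an ER stress response element beta-lactamase reporter; series mostly up to about 61 µM; % is set by controls: 0 for no effect and ±100 for the full control effect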
Method in brief: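 Counter-screen wells were identical to the reporter wells. Cells were plated at 1,500 per well and dosed for 5 hr, then read for luminescence 30 min after CellTiter-Glo addition.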

[3] = target: Nuclear receptor ROR-gamma (Homo sapiens) (UniProt P51449); experiment: qHTS assay to identify small molecule antagonists of the retinoid-related orphan receptor gamma (ROR-gamma) signaling pathway (AID 1159521; active = well fitted curve in the direction sought with a large enough effect in the repeat runs; an effect the other way counts as inactive or inconclusive; note: nearly all actives have a fitted effect of over 50% in size; note: potency is the fitted concentration of half-maximal effect;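 for activity change, negative = inhibition: CHO cells with doxycycline inducible ROR-gamma driving an RORE luciferase reporter; top concentration of the series differs between compounds; % is set by controls: 0 for no effect and ±100 for the full control effect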)
Method in brief: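 CHO Tet-on RORγ, RORE-luc reporter. Cpd 2 h pre-incubation, then dox hyclate 1 uM final, 16 h, 37 C/5% CO2. ONE-Glo luminescence; decrease = antagonist.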

[4] = target: Retinoic acid receptor RXR-alpha (Homo sapiens) (UniProt P19793); experiment: qHTS assay to identify small molecule agonists of the RXR signaling pathway (AID 1159527); note: nearly all actives have a fitted effect of over 35% in size; note: potency is the fitted concentration of half-maximal effect; for activation: % is set by controls: 0 for no effect and ±100 for the full control effect
Chain of Retinoic acid receptor RXR-alpha (Homo sapiens) (P19793 whole entry, looked up): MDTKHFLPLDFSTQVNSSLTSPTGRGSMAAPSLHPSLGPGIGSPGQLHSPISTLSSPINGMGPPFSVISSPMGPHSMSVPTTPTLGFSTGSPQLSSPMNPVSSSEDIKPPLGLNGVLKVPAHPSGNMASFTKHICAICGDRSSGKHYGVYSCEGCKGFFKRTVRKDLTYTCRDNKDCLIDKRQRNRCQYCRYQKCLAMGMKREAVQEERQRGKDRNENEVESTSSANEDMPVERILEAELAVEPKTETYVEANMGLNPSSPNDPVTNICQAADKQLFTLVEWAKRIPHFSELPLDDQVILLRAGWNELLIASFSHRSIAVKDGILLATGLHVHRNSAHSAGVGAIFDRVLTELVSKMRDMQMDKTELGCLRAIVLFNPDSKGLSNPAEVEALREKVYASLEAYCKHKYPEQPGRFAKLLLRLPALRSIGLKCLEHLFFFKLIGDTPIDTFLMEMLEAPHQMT
Method in brief: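 Read-out: beta-lactamase FRET ratio (405 nm excitation, 460 and 530 nm emission) after 2 hr substrate loading at room temperature. Cells were RXR-alpha-UAS-bla HEK 293T treated with compounds for 16 hr in 2% charcoal-stripped FBS medium.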

[5] = qHTS assay to identify small molecule antagonists of the retinoid-related orphan receptor gamma (ROR-gamma) signaling pathway - cell viability counter screen (AID 1159520; active = well fitted curve in the direction sought with a large enough effect in the repeat runs; an effect the other way counts as inactive or inconclusive; note: % is set by controls: 0 for no effect and ±100 for the full control effect; nearly all actives have a fitted effect of over 50% in size)
Method in brief: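 Tet-on ROR gamma CHO cells were given compounds for 2 hr, then doxycycline hyclate at 1 uM final, and incubated 16 hr at 37 C. Viability was measured as ATP content by CellTiter-Glo luminescence.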

[6] = qHTS assay to identify small molecule agonists of the AP-1 signaling pathway - cell viability counter screen (AID 1159525); note: nearly all actives have a fitted effect of over 55% in size; note: potency is the fitted concentration of half-maximal effect
Method in brief: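 AP-1-bla ME-180 cells in Opti-MEM with 0.5% dialyzed FBS, compound exposure 5 h at 37 C in 15-point titration. Viability read in the same wells as ATP content by CellTiter-Glo luminescence, normalised to tetra-n-octylammonium bromide and DMSO controls.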

[7] = qHTS assay to identify small molecule agonists of the AP-1 signaling pathway (AID 1159526); note: % is set by controls: 0 for no effect and ±100 for the full control effect
[8] = qHTS assay to identify small molecule agonists of the RXR signaling pathway - cell viability counter screen (AID 1159529; active = well fitted curve in the direction sought with a large enough effect in the repeat runs; an effect the other way counts as inactive or inconclusive; note: nearly all actives have a fitted effect of over 50% in size; note: potency is the fitted concentration of half-maximal effect)
Method in brief: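 HEK 293T RXRa-bla cells, 2% CS-FBS; 5 h settle; cpd 16 h 37 C, 5% CO2; CellTiter-Glo 30 min RT, luminescence. Tetraoctyl ammonium bromide as positive control.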

[9] = qHTS assay to identify small molecule agonists of the vitamin D receptor (VDR) signaling pathway - cell viability counter screen (AID 743224; active = well fitted curve in the direction sought with a large enough effect in the repeat runs; an effect the other way counts as inactive or inconclusive; note: nearly all actives have a fitted effect of over 50% in size; note: potency is the fitted concentration of half-maximal effect)
Method in brief: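 Viability is measured in the same wells as the VDR-bla reporter assay: after 16 h compound treatment and 2 h substrate loading, CellTiter-Glo is added and luminescence read 30 min later.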

Oc1ccc(-c2ccccc2)c(Cl)c1
inactive: Potency [1] | Potency [2] | Potency [3] | Potency [4]

C/C=C/CO
inactive: Potency [5] | Potency [3] | Potency [6] | Potency [7] | Potency [4] | Potency [8]

Oc1c(Br)cc(Br)c2cccnc12
active: Potency [9] 3.35 µM | Potency [8] 1.51 µM
inactive: Potency [2] | Potency [6]

Cc1c(-c2ccc(O)cc2)n(Cc2ccc(OCCN3CCCCCC3)cc2)c2ccc(O)cc12
inactive: Potency [2]
active: Potency [8] 26.8 µM

CCCCCCCCCCOCC(O)CN (configuration not stated)
inactive: Potency [7]
active: Potency [2] 21.3 µM | Potency [3] 26.6 µM

Cc1ccc(-n2[nH]c(C)c(N=Nc3cccc(-c4cccc(C(=O)O)c4)c3O)c2=O)cc1C
active: Potency [6] 26.8 µM
inactive: Potency [9] | Potency [1] | Potency [2] | Potency [4]

CC(C)(C)c1cc(CCC(=O)NCCCCCCNC(=O)CCc2cc(C(C)(C)C)c(O)c(C(C)(C)C)c2)cc(C(C)(C)C)c1O
inactive: Potency [5] | Potency [3] | Potency [6] | Potency [7] | Potency [4] | Potency [8]

CCO[Si](C)(C)OCC
inactive: Potency [5] | Potency [3] | Potency [6] | Potency [7] | Potency [4] | Potency [8]

Cc1cccc(C)n1
inactive: Potency [5] | Potency [3] | Potency [6] | Potency [7] | Potency [4] | Potency [8]

Brc1ccccn1
inactive: Potency [5] | Potency [3] | Potency [6] | Potency [7] | Potency [4] | Potency [8]

CC1CCCCC1
inactive: Potency [5] | Potency [3] | Potency [6] | Potency [7] | Potency [4] | Potency [8]

CCCCCCCCCCCCCCCCCO
inactive: activity, negative = cytotoxicity [5] -0.0509% [at 19 µM] | activity change, negative = inhibition [3] -0.415% [at 19 µM] | viability change, negative = cytotoxic [6] -0.925% [at 15.8 µM] | activation [7] -5.53% [at 15.8 µM] | activation [4] 2.15% [at 15.8 µM] | activity change, negative = cytotoxicity [8] -0.179% [at 15.8 µM]

COc1cccc(OC)c1O
inactive: Potency [5] | Potency [3] | Potency [6] | Potency [7] | Potency [4] | Potency [8]

COc1cccc(O)c1
inactive: Potency [5] | Potency [3] | Potency [6] | Potency [7] | Potency [4] | Potency [8]

C=C(C)CCCC
inactive: Potency [5] | Potency [3] | Potency [6] | Potency [7] | Potency [4] | Potency [8]

CC(C)c1ccccc1N
inactive: Potency [5] | Potency [3] | Potency [6] | Potency [7] | Potency [4] | Potency [8]

CCC(C)C(=O)OC (configuration not stated)
inactive: Potency [5] | Potency [3] | Potency [6] | Potency [7] | Potency [4] | Potency [8]

CC1(C)COCN1
inactive: Potency [5] | Potency [3] | Potency [6] | Potency [7] | Potency [4] | Potency [8]

CCOCOCC
inactive: Potency [5] | Potency [3] | Potency [6] | Potency [7] | Potency [4] | Potency [8]

CN1CN(C)CN(C)C1
inactive: Potency [5] | Potency [3] | Potency [6] | Potency [7] | Potency [4] | Potency [8]

CCc1c(Br)c(Br)c(Br)c(Br)c1Br
active: Potency [4] 38.9 µM
inactive: Potency [5] | Potency [3] | Potency [6] | Potency [7] | Potency [8]

CO[Si](CCC1CCC2OC2C1)(OC)OC (configuration not stated)
inactive: Potency [5] | Potency [3] | Potency [6] | Potency [7] | Potency [4] | Potency [8]

CCOC(=O)CN
inactive: Potency [5] | Potency [3] | Potency [6] | Potency [7] | Potency [4] | Potency [8]

C=CC/C=C/C/C=C/C/C=C/C
inactive: Potency [5] | Potency [3] | Potency [6] | Potency [7] | Potency [4] | Potency [8]

CC(C)=CCCC(C)O (configuration not stated)
inactive: Potency [5] | Potency [3] | Potency [6] | Potency [7] | Potency [4] | Potency [8]

CCOCN(C(=O)CS(=O)(=O)O)c1c(C)cccc1CC
inactive: Potency [5] | Potency [3] | Potency [6] | Potency [7] | Potency [4] | Potency [8]

Clc1cccnc1
inactive: Potency [5] | Potency [3] | Potency [6] | Potency [7] | Potency [4] | Potency [8]

CCc1ccc(C)nc1
inactive: Potency [5] | Potency [3] | Potency [6] | Potency [7] | Potency [4] | Potency [8]

CC1(C)C(=O)N(CO)C(=O)N1CO
inactive: Potency [5] | Potency [3] | Potency [6] | Potency [7] | Potency [4] | Potency [8]

CC(=O)C=O
inactive: Potency [5] | Potency [3] | Potency [6] | Potency [7] | Potency [4] | Potency [8]

Clc1nc2ccccc2s1
inactive: Potency [5] | Potency [3] | Potency [6] | Potency [7] | Potency [4] | Potency [8]

CC(C)=CC1CC(C)CCO1 (configuration not stated)
inactive: Potency [5] | Potency [3] | Potency [6] | Potency [7] | Potency [4] | Potency [8]

CC(C)=CCCC(C)CCOC(=O)C(C)C (configuration not stated)
inactive: Potency [5] | Potency [3] | Potency [6] | Potency [7] | Potency [4] | Potency [8]

OCCC(O)CO (configuration not stated)
inactive: Potency [5] | Potency [3] | Potency [6] | Potency [7] | Potency [4] | Potency [8]
